# Results: the supplement of paper PMC10338343
# ± gives the standard deviation.
# System: MILI (PIWIL2) piRISC loaded with L1MC piRNA (26 nt)
# Test: pre-steady-state target cleavage rate (min^-1); guide: L1MC piRNA 5'p-UAACUAAAUACUAUGCAAGCUGUAGG; MIWI and MILI are mouse PIWI proteins and EfPiwi is from a freshwater sponge; tags in brackets are library labels; higher = faster piRNA-guided slicing of the target
# Conditions: auxiliary factor: 500 nM mouse GTSF1
# How it was run: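 Three pooled Cleave-'n-Seq trials supplied the data, with k3 capped at 0.0001 min^-1. In each, […] transcribed, DNA-blocked target RNA library and 1 nM active affinity-purified piRISC with one synthetic guide reacted in HEPES–potassium acetate buffer at 33 °C for 0–8 or 0–960 min, with or without 500 nM GTSF1 partner protein. Uncleaved targets were sequenced and normalised to depth and to weakly complementary targets. A burst-and-steady-state fit provided the pre-steady-state cleavage rate.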
# 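Note: 1 nM active piRISC with 0.1 nM target library at 33 °C single turnover.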
row,Sequence,pre-steady-state target cleavage rate
1,UCCUCGUACAGCUUGCAUAGUAUUUAGAUA,0.177 ± 0.025
2,UCCUCCUACUCCUUGCAUAGUAUUUAGAAA,0.0907 ± 0.021
3,UCCUGCUACAGCUUGCAUAGUAUUGAGUUA,0.114 ± 0.027
4,UCCUCCUAGAGCUUCCAUAGUAUUUAGUUA,0.0812 ± 0.025
5,UCCUGGAUGACGAUGCAUAGUAUUUAGUUA,0.0949 ± 0.013
6,UCCUGGUACAGCUUGCAUAGAAUUUAGUUA,0.229 ± 0.08
7,UCCUCCUACAGCAUGCAUAGUAUUUAGAAA,0.211 ± 0.03
8,UCCUGCUACAGCUUGCAUAGUAUAUAGUAA,0.0474 ± 0.018
9,UCCUGGAUGAGCUUGCUUAGUAUUUAGAUA,0.128 ± 0.02
10,UCCUGGAACAGCUUGCAUAGUUAUUAGUAA,0.0204 ± 0.0084
11,UCCUGCUAGAGCUUGCAUAGUAUUUAGAUA,0.117 ± 0.015
12,UCCUCGAACAGCUUGCAUAGUAUUUUCAAA,0.102 ± 0.021
13,UCCUCGAACAGCUUGCAUAGUAUUUAGAAA,0.137 ± 0.019
14,UCCUGGUACUGCUUGCAUAGUAUAUAGUUA,0.168 ± 0.044
15,UCCUGCUACAGCUUGCAUACUAUUAAGUUA,0.0719 ± 0.018
16,UCCUGGAACAGCUUGCAUAGUAUAUAGAAA,0.0917 ± 0.026
17,UCCUGGAUCAGCUUGCAUACUAUUAAGUUA,0.0204 ± 0.0077
18,UCCUCCUACACCUUGCAUAGUAUUUUGUUA,0.101 ± 0.026
19,UCCUGGAACAGCUUGCAUAGUAUUCUAGUUA,0.145 ± 0.032
20,UCCUGGUACAGCUUGCUUAGUAUUUAGAAA,0.0808 ± 0.021
21,UCCUGCAACAGCUUGCAUAGUAUUUACAAA,0.232 ± 0.053
22,UCCUCCUACAGCUUGCAUAGUAUUGAGUUA,0.133 ± 0.026
23,UCCUGGAUGAGCUUGCAUAGUAUUUACAAA,0.0638 ± 0.018
24,UCCUGCUACAGCUUGCAUAGUAUUAUCUUA,0.16 ± 0.035
